Measurements published in PubChem BioAssay (NCATS).
Records with an inconclusive call do not appear. Active and inactive are the calls of the source. The call rests on the fitted dose curve; in most records, active means well fitted inhibition curve with a large enough effect; inconclusive means small, poorly fitted or top-dose-only effect, or effect the other way; inactive means flat fitted curve, though single readings scatter.

Target: ATP-dependent 6-phosphofructokinase (Trypanosoma brucei brucei) (UniProt O15648)
Sequence (O15648 whole entry, looked up): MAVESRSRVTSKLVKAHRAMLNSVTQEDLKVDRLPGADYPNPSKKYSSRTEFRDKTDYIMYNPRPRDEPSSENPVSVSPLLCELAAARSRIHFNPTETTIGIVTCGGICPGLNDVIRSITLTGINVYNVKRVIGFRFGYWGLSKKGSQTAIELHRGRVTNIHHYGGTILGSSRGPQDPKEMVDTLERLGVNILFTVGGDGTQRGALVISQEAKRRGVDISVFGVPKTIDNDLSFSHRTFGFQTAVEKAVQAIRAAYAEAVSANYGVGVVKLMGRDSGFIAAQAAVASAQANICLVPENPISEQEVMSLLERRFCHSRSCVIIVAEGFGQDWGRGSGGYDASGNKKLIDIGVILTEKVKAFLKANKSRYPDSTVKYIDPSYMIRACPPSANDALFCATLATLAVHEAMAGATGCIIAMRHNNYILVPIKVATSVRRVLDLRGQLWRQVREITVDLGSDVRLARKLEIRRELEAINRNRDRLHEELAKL
Assay: qHTS Assay to Find Inhibitors of T. brucei phosphofructokinase: hit validation (AID 492961);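 further: luminescence reports ADP formed as PFK phosphorylates fructose-6-phosphate with ATP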
Settings: T. brucei PFK, ADP-Glo luminescence; series mostly up to 51.4 µM; activity change, negative = inhibition: at the top concentration
Method in brief: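 Reaction: 0.1 M triethanolamine pH 8.0, 5 mM MgCl2, F6P 0.5 mM, ATP 0.1 mM, PFK 1.25 nM, 45 min RT. Read-out: ADP-Glo luminescence. Analysis: concentration-response fits, classed by r2 and efficacy.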
On the % scale 0 is the no-effect control and ±100 the full control effect.

| Structure (SMILES) | activity change, negative = inhibition |
| --- | --- |
| CCCCCCCCCC(=O)O[C@H]1CC[C@H]2[C@@H]3CCC4=CC(=O)CC[C@@H]4[C@H]3CC[C@]12C | 15.3% (inactive) |
| c1ccc2c(c1)sc1ccccc12 | -3.39% (inactive) |
| CC(C)=CC1C(C(=O)OCN2C(=O)C3=C(CCCC3)C2=O)C1(C)C (configuration not stated) | -10.5% (inactive) |
| CN1CCC(O)(c2ccc(F)cc2)C(C(=O)c2ccc(F)cc2)C1 (configuration not stated) | -12.4% (inactive) |
| CN1C(=O)COc2c(C(=O)NC3CN4CCC3CC4)cc(Cl)cc21 (configuration not stated) | 7.42% (inactive) |
| C[C@](O)(CS(=O)(=O)c1ccc(F)cc1)C(=O)Nc1ccc(C#N)c(C(F)(F)F)c1 | -3.43% (inactive) |
| CC(C)(C)NCC(O)c1cc(Cl)c(N)c(C(F)(F)F)c1 (configuration not stated) | 2.15% (inactive) |
| CN1C[C@H](C(=O)N[C@]2(C)O[C@@]3(O)[C@@H]4CCCN4C(=O)[C@H](Cc4ccccc4)N3C2=O)C=C2c3cccc4[nH]cc(c34)C[C@H]21 | 1.39% (inactive) |
| COC(=O)C(c1ccccc1)C1CCCCN1 (configuration not stated) | -12% (inactive) |
| CC(C)NC(C)C | 0.269% (inactive) |
| O=C(N/N=C/c1ccc([N+](=O)[O-])o1)c1cc([N+](=O)[O-])cc([N+](=O)[O-])c1O | -8.32% (inactive) |
| C[C@]12CC[C@@H]3c4ccc(OC(=O)N(CCCl)CCCl)cc4CC[C@H]3[C@@H]1CC[C@@H]2O | 9.56% (inactive) |
| O=C1c2ccccc2C(=O)c2ccccc21 | -10.9% (inactive) |
| COc1ccc2c(c1)C13CCCC[C@@H]1C(C2)N(C)CC3 (some centres not stated) | -7.72% (inactive) |
| Clc1cccc(SC2CCNCC2)n1 | 0% (inactive) |
| CCCCCCC(=O)CCCCCC/C=C/C[C@@H](O)[C@H](O)[C@@](N)(CO)C(=O)O | 2.53% (inactive) |
| Nc1ccc([As](=O)(O)O)cc1 | 4.93% (inactive) |
